Screens deposited in PubChem by several laboratories.
ERa coact pot – enhances coactivator binding to human estrogen receptor alpha | AID 639 | P03372 | hit rate 1.3% among 86,000 | TR-FRET ERalpha-LBD/SRC-Cy5 coactivator binding, 2 h; 100 = basal binding, no effect | coactivator binding (% of control), % at 25.6 µM; in the data active = activity above about 200%;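 also: binding measured in presence of low estradiol as agonist stimulus; 0% = peptide alone without receptor and 100% = receptor with peptide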
EphB4 ephrin blk – antagonists of human EphB4-ephrin-B2 interaction; P54760; EphB4 LBD / TNYL-RAW-Alexa532 peptide, fluorescence polarization; inhibition, % at 7 µM; hit rate 0.15% among 97,000; AID 720;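 active = inhibition above the screen-wide mean inhibition plus 3 SD, cut at about 15% in these data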;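 also: 0% = DMSO wells and 100% = excess unlabeled TNYL-RAW peptide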
ERa coact inh – ER-alpha (human) coactivator binding inhibition; P03372; TR-FRET ER-alpha LBD / SRC-1 peptide, estradiol-bound; inhibition, % at 25.6 µM; hit rate 1.7% among 86,000; in the data active = inhibition above about 50%;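 also: 0% = receptor plus peptide control and 100% = peptide only without receptor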
ERb SRC1 inh – blocks coactivator binding to human estrogen receptor beta; Q92731; TR-FRET ER-beta LBD / SRC1-Cy5 peptide binding; receptor agonist-loaded with 1 µM estradiol; inhibition, % at 25.6 µM; hit rate 1.3% among 86,000; AID 633;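 active = compounds whose percent inhibition of the receptor-coactivator binding signal exceeds about 50% in the single-dose screen, limit read from the data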;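 also: 0% = receptor plus peptide wells without compound and 100% = peptide-only wells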
Active calls of the source: *; · = not tested or not shown; [ ] = remark or other dose. This is a sample that favours compounds with a hit; in the whole collection about 2.8% have one here.

SMILES	ERa coact pot	EphB4 ephrin blk	ERa coact inh	ERb SRC1 inh
O=C(CCCCCn1c(SCc2ccncc2)nc2ccccc2c1=O)NCc1ccco1	108	6	57*[fluorescence artefact?]	44
Cc1ccccc1CSCC(=O)NC(=O)NCc1ccco1	82	·	55*	40
CNc1cccccc1=S	11	-9	96*[fluorescence artefact?]	-7
CC1(C)CC(=O)C2=C(C1)NC(SCC(=O)Nc1ccccc1)=C(C#N)C2c1ccco1 (stereo not given)	112	0	0	-2
Nn1c(SCC(=O)NC(=O)NCc2ccccc2)nnc1C1CC1	118	3	-6	81*[fluorescence artefact?]
O=C(CSc1ncnc2c1oc1ccccc12)NC1CCCCC1	289*[fluorescence artefact?]	-2	56*[fluorescence artefact?]	51*[fluorescence artefact?]
CCCCn1c2nc3ccccc3nc2c2c(=O)n(CCC(C)C)cnc21	95	6	-1	10
CCOC(=O)N1CCN(C(=O)c2ccc3c(=O)n(CCc4ccccc4)c(=S)[nH]c3c2)CC1	141	-1	-2	-9
O=C(Cc1cccc2ccccc12)N/N=C/c1ccc(F)cc1	·	0	·	·
CCOC(=O)C[n+]1c(C)ccc2c1CCC2	116	10	-3	0
COc1cccc(NC(=O)CSc2nnc(-c3cccc(OC(C)C)c3)n2N)c1	112	1	2	4
C/C(N)=C(/C#N)C(=O)CSc1nnc(SCc2ccc(Cl)cc2)s1	60	-2	23	40
Cc1cccc(NC(=O)NCc2ccc3c(c2)cc(C)n3C)c1	163	5	0	10
Cc1ccc2[nH]c(SCC(=O)N3CCOCC3)nc2c1C	98	2	0	-9
O=C(Cc1coc2cc3c(cc12)CCC3)OCc1cc(=O)n2c(n1)sc1ccccc12	136	4	76*	72*
Cc1nc(SCC(=O)Nc2ccc3c(c2)OCCO3)c2oc3ccccc3c2n1	732*[fluorescence artefact?]	2	79*[fluorescence artefact?]	40
O=C(Nc1ccc(N2CCCC2)cc1)C(c1ccccc1)c1ccccc1	7	2	60*	27
Cc1cc2cc(CNC(=O)Nc3cccc(Cl)c3)ccc2n1C	215*[fluorescence artefact?]	-6	20	15
Cn1nc(CC(=O)N2CCN(c3ccccc3)CC2)c2ccccc2c1=O	119	10	-4	-13
CCCNS(=O)(=O)c1ccc(OCC(=O)NCc2ccc3c(c2)OCO3)cc1	115	-2	-7	-1
O=C(NC1CCCC1)c1ccc2nc(-c3ccco3)c(-c3ccco3)nc2c1	11	-3	94*[fluorescence artefact?]	93*[fluorescence artefact?]
CCn1c(O)c(C2=NCCCC2)c2ccccc21	113	-4	-11	6
O=C(Nc1ccccc1NC(=O)c1ccco1)c1ccco1	92	-1	-4	-11
Clc1ccc2[nH]cc(-c3nnnn3-c3ccc4ccccc4c3)c2c1	·	6	·	·
Cc1ccc(NC(=S)NNC(=O)c2ccco2)cc1	·	-4	·	·
SMILES	ERa coact pot	EphB4 ephrin blk	ERa coact inh	ERb SRC1 inh
Cc1ccc2nc(Nc3nc(-c4ccccc4)cc(=O)[nH]3)nc(C)c2c1	·	-9	·	·
COc1ccc2nc3sc(C(=O)NCc4cccs4)c(N)c3cc2c1	90	-3	54*[fluorescence artefact?]	19
CCOc1cccc(-c2nn3c(-c4cc(C)[nH]n4)nnc3s2)c1	90	0	10	-4
COc1ccc(-c2ccc(-c3noc(-c4ccccc4C)n3)c(OC)n2)cc1	230*[fluorescence artefact?]	0	-3	23
O=C(CSc1nnc(-c2cccnc2)o1)c1cc2ccccc2oc1=O	221*	6	-4	3
CCOc1ccccc1CNC(=O)Cn1c(=O)oc2ccccc21	90	6	8	55*[fluorescence artefact?]
O=C(O)/C(=C\c1ccco1)NC(=O)c1cccc2ccccc12	·	17*	·	·
COc1ccc(-c2nc(Cn3c(SCc4ccccc4F)nc4ccncc43)c(C)o2)cc1	458*[fluorescence artefact?]	-5	-2	21
O=C(COC(=O)C1CCCN1C(=O)c1cccs1)Nc1ccc2c(c1)OCO2 (stereo not given)	70	3	52*[fluorescence artefact?]	38
CCN(CC)CCOC(=O)C1c2ccccc2Oc2ccccc21	105	8	-12	74*[fluorescence artefact?]
O=C(COC(=O)c1cccs1)NCc1ccco1	77	·	53*[fluorescence artefact?]	53*
Cn1cccc1-c1nc2ccc(NC(=O)c3ccco3)cc2[nH]1	94	-2	-19	-7
CCCc1nc2sc3c(SCC(=O)NCc4ccco4)ncnc3c2c2c1CCC2	255*[fluorescence artefact?]	·	44	48
Cc1ccccc1NC(=O)Cn1nnc(-c2ccc(N3CCOCC3)cc2)n1	121	2	11	16
O=C(N1CCOCC1)N1CCN(c2ccccc2)CC1	104	1	-9	-12
O=C(Nc1ccc(Cl)cn1)C1CCCN1S(=O)(=O)c1ccccc1 (stereo not given)	109	-3	-12	-9
Nc1ncnc(Nc2ccccc2C(F)(F)F)n1	666*[fluorescence artefact?]	6	-1	-7
CCc1ccc(S(=O)(=O)c2n[nH]n3c2nc(=O)c2ccccc23)cc1	560*[fluorescence artefact?]	2	6	7
CCCSc1nc(SCC(=O)NCc2ccccc2)c2c3c(sc2n1)COC(C)(C)C3	294*[fluorescence artefact?]	-5	2	10
Cn1c(SCC(=O)NCc2ccco2)nc2ccccc2c1=O	123	-1	5	5
CCn1c(=O)n(CC)c2cc(S(=O)(=O)Nc3cc(C)cc(C)c3C#N)ccc21	98	7	45	5
CCOC(=O)N1CCC(n2c(SCC(=O)Nc3nccs3)nc3ccsc3c2=O)CC1	97	-1	-17	-5
O=C(O)Cn1cnc2scc(-c3cccs3)c2c1=O	64	0	38	58*
Cn1c(SCC(=O)Nc2ccc3nc(SCC(=O)N4CCCC4)sc3c2)nnc1-c1ccc(N)cc1	·	13	·	·
CSc1nc2nccc(-c3ccc(-c4ccccc4)cc3)n2n1	220*	-3	40	13
SMILES	ERa coact pot	EphB4 ephrin blk	ERa coact inh	ERb SRC1 inh
Nc1ccc(Nc2nc(-c3ccncc3)cs2)cc1	57	-3	23	6
CCn1c(SCC(=O)Nc2sc3c(c2C#N)CCCC3)nnc1-c1ccncc1	87	17*	-14	-10
CCOC(=O)CSc1nnc(CNc2cccc(Cl)c2)n1C	117	-2	0	-4
COc1cc2[nH]c(=O)n(CCC(=O)N3CCN(c4cc(Cl)ccc4C)CC3)c(=O)c2cc1OC	40	-7	88*[fluorescence artefact?]	43
COC(=O)c1ccc(CSc2nc(C)nc3sc(C)c(C)c23)o1	119	-5	55*	43
CC(CN1CCCCC1)OC(=O)C(C)(c1ccccc1)c1ccccc1 (stereo not given)	100	-1	-15	-19
S=C1N(c2ccccc2)C(c2cccc3ccccc23)N2CCCN12 (stereo not given)	111	-1	-7	-16
CCOC(=O)C1=c2s/c(=C\c3cccnc3)c(=O)n2C(N)=C(C(=O)OC)C1c1cccnc1 (stereo not given)	89	4	45	-15
